Screening results as filed in PubChem BioAssay.
TEAD-YAP block = TEAD-YAP interaction inhibition; HEK-TIYL cells, TEAD-Gal4/YAP UAS-luciferase luminescence; inhibition, % at 9.12 µM; 640,000 compounds, 1.4% hits; in the data active = inhibition above about 32%;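 also: 0% = median of test compound wells and 100% = reference inhibitor wells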
MITF primary = inhibitors of human MITF. inhibition, % at 2.6 µM. AlphaScreen MITF homodimerization, bead proximity signal. AID 1259374. O75030. 650,000 compounds, 0.91% hits; in the data active = inhibition above about 50%;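 also: 0% = vehicle wells with protein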
GPR151 activ = activates the human receptor GPR151 | 650,000 compounds, 1% hits | PathHunter beta-arrestin GPR151 cells, luminescence | AID 1508602 | activation, % at 11.2 µM | Q8TDV0; in the data active = activation above about 4.9%;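 also: 0% = median of compound wells and 100% = cells with positive control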
FBW7 activator = human FBW7 E3 ligase activation, primary screen. Q969H0. AlphaScreen FBW7–phospho-cyclin E peptide binding, activator screen. normalized activity (activation), % at 26.1 µM. 650,000 compounds, 0.13% hits; in the data active = normalized activity above about 1.9%;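 also: purified mutant Fbw7 with reduced substrate affinity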
GPR151 conf act = human GPR151 activation, confirmation screen; shares compounds with GPR151 activ; GPR151 PathHunter beta-arrestin cells, luminescence, 90 min; % of EA-reagent control over plate median; activation, % at 11.2 µM; 6,700 tested, under 10 active;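 active = mean percent activation across replicates above the confirmation screen cutoff of 4.91%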
GPR119 counter = GPR119 activation, counter-screen for GPR151 activators; shares compounds with GPR151 activ; GPR119 PathHunter beta-arrestin cells, luminescence, 90 min; 0 = compound-well median, 100 = enzyme-acceptor control; activation, % at 11.2 µM; 6,700 compounds, 0.3% hits; AID 1508611;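 active = mean percent activation in the counterscreen above 29.09%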;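 also: counterscreen on off-target GPR119 to flag nonselective hits from the GPR151 activator screen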
Target sequence (Q8TDV5 whole entry, looked up): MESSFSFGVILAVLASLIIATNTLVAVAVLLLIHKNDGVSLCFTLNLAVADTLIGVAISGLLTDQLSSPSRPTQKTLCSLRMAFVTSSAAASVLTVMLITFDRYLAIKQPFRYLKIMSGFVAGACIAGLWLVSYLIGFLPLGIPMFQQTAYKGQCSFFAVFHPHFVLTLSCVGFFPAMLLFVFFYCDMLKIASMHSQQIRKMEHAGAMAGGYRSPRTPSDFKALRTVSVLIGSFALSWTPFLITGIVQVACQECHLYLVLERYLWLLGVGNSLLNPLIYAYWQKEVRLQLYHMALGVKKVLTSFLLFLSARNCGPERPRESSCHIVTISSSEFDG
* hit, by the source's call; · = no result given. Sampled rows, rich in hits. Any-hit rate of the full collection: about 3.5%.

SMILES	TEAD-YAP block	MITF primary	GPR151 activ	FBW7 activator	GPR151 conf act	GPR119 counter
COc1cccc(NC(=O)c2cc3c(=O)n4ccccc4nc3n(CC(C)C)c2=N)c1	-8	-5	5.0*	0	-1	-7
CCC(C)(c1ccc(OC(=O)c2ccc(Cl)cc2)cc1)c1ccc(OC(=O)c2ccc(Cl)cc2)cc1	16	6	0	0	·	·
COc1ccc(/C=C/C(=O)Nc2ccc(S(=O)(=O)N3CCCC3)cc2)cc1	14	-4	1	0	·	·
Cc1ncc(C[n+]2csc(CCOC(=O)CC34CC5CC(CC(C)(C5)C3)C4)c2C)c(N)n1	3	-4	1	0	·	·
COc1ccc(CCNc2nc(NC3CCC(O)CC3)nc3c2ncn3Cc2ccc(C(F)(F)F)cc2)cc1 (stereo not drawn)	36*	-13	5.9*	0	0	37*
Cc1ccc2c(c1)/C(=C\c1ccc(Br)cc1)c1cc3ccccc3nc1-2	5	-2	6.1*	0	-1	-8
COc1ccc(CN2CCN(C3CCN(Cc4ccccc4)CC3)CC2)cc1OC	0	21	0	0	·	·
CCOC(=O)c1cnc2c(OC)cccc2c1Nc1ccccc1OC	7	-3	-1	0	·	·
COc1ccc(/C=C2/SC(=Nc3ccc(O)cc3)NC2=O)cc1	3	4	5.0*	0	1	6
Cc1ccc(NC(=O)Cn2nnc(C(=O)NCc3ccc(F)cc3)c2N)c(Cl)c1	-1	-6	2	0	·	·
COc1ccc(/C=C(\NC(=O)c2ccc(OC)cc2)C(=O)NC(C)C(=O)O)cc1 (stereo not drawn)	1	14	2	0	·	·
CCc1ccccc1N(CC(=O)Nc1ccccc1Cl)S(C)(=O)=O	4	-5	14*	0	-1	1
COC(=O)c1c(NC(=O)c2cc(OC)c(OC)c(OC)c2)sc2c1C(C(=O)OC)CC2 (stereo not drawn)	1	14	0	0	·	·
CCOC(=O)C1CCN(c2ncnc3c2c(-c2ccccc2)cn3-c2ccc(Br)cc2)CC1	-15	9	-1	1	·	·
C/C=C/C(=O)Nc1cc(Cl)ccc1Cl	8	27	-1	0	·	·
Cc1nnc(SCC(=O)N2CCCC2)s1	-2	2	-2	0	·	·
COc1ccc(Br)cc1C(=O)NC(=S)Nc1nnn(C)n1	0	-5	1	0	·	·
CCC(=O)N[C@@H]1c2ccccc2C2(CCN(Cc3ccc4nsnc4c3)CC2)[C@H]1OC	13	14	0	0	·	·
Cn1nccc1Nc1nc(NCCCN2CCCC2=O)c2ncn(-c3ccsc3)c2n1	17	9	1	0	·	·
C/C(=N\Nc1cc(-n2cc(C)cn2)ncn1)c1cccc([N+](=O)[O-])c1	10	14	19*	0	0	4
O=S(=O)(Cc1ccccc1)N1CCCC(N2CCOCC2)C1 (stereo not drawn)	-10	6	20*	0	0	15
O=S1(=O)CCC(NS(=O)(=O)c2ccc(S(=O)(=O)NC3CC3)cc2)C1 (stereo not drawn)	-8	-6	5.2*	1	-1	-9
COc1ccccc1NC(=O)Cn1cnc2sc(C(=O)Nc3cc(F)ccc3C)c(C)c2c1=O	-5	17	-1	1	·	·
O=C(CCN1C(=O)c2ccccc2C1=O)Nc1cc(Cl)ccc1C(=O)O	-11	-3	0	1	·	·
O=C(Nc1cccc2ccccc12)C1CC(=O)N(c2cccc(Cl)c2)C1 (stereo not drawn)	-1	7	6.9*	0	0	6
SMILES	TEAD-YAP block	MITF primary	GPR151 activ	FBW7 activator	GPR151 conf act	GPR119 counter
CCCN(Cc1cccs1)C(=O)NCc1ccccc1	-5	5	8.1*	0	0	-12
CNc1nc(-c2ccc3c(c2)CCN3S(C)(=O)=O)cs1	-40	7	6.8*	0	0	5
Cc1nc2nc(NCc3ccccc3F)[nH]n2c(=O)c1C	3	-7	5.0*	0	0	0
CCC(=O)N1CCc2cc(S(=O)(=O)CCC(=O)NC3CCCCCC3)ccc21	-7	5	5.0*	0	0	1
CN(Cc1ccn[nH]1)C(=O)c1cccc(OC2CCN(C(=O)C3CC3)CC2)c1	2	5	4.9*	0	-1	-22
O=S(=O)(NCc1ccncc1)c1ccc(I)cc1	40*	-7	9.7*	0	1	11
COCCNC(=O)c1sc2ncnc(N3CCc4ccccc4C3)c2c1C	-3	0	5.3*	0	-1	0
O=C(Cn1nnc2c(cnn2-c2ccccc2)c1=O)N1CCCC1	10	4	1	0	·	·
CC(C)c1ccc(NC(=O)COc2ccc(C(C)C)cc2)cc1	8	0	2	0	·	·
Cc1ccc(NC(=O)c2cc(S(=O)(=O)N3CCCCCC3)ccc2F)cc1Cl	-12	-7	6.2*	0	1	-10
Cc1cc[n+](-c2[nH]c(=O)sc2/C=N/NC(=O)c2cccnc2)cc1C	-6	0	2	0	·	·
COc1ccc(C(=O)N2CCN(Cc3ccc(OC)c(Br)c3)CC2)cc1	4	43	-2	1	·	·
O=C(CCc1ccccc1)Nc1nnc(-c2ccc(F)cc2)o1	-6	-6	5.7*	0	1	7
COc1ccccc1/C=N/N=C1/NC(=O)C(CC(=O)Nc2cccc(C(C)=O)c2)S1 (stereo not drawn)	-6	-5	12*	0	1	20
COC(=O)c1ccc2c(=O)n(CCC3=CCCCC3)c(SCC(=O)c3ccccc3)nc2c1	-12	12	-1	1	·	·
COc1cc(Nc2ncnc3c2nc(Nc2cccc(N(C)C)c2)n3C(C)C)cc(OC)c1OC	1	16	-1	0	·	·
Cc1ccc(CCC(=O)Nc2ccc(Cl)cc2Cl)o1	-9	14	1	0	·	·
COc1cccc(N2CC(C(=O)N3CCN(CCn4nc(C)cc4C)CC3)CC2=O)c1 (stereo not drawn)	5	9	8.1*	0	2	0
Cc1c(-n2c(SC/C=C\Cl)nc3ccccc3c2=O)c(=O)n(-c2ccccc2)n1C	-3	-4	-1	0	·	·
CCOc1ccc(NC(=O)Nc2cccc(OC)c2)c([N+](=O)[O-])c1	-13	1	10*	0	0	0
NS(=O)(=O)c1ccc(CCNC(=O)c2ccccc2Oc2ccccc2)cc1	-1	-8	6.7*	-1	-1	-4
COc1ccccc1CNC(=O)CCCn1sc2ccccc2c1=O	-5	4	0	0	·	·
CCC(=O)N1CCN=C1SCc1cccc(C)c1	2	1	7.1*	0	1	9
CC1(C)C2CCC1(C)C(Nc1ccc(N)c([N+](=O)[O-])c1)(S(=O)(=O)O)C2[n+]1ccccc1 (stereo not drawn)	0	4	5.6*	0	-1	-8
